Only some compounds are listed: those with a hit (about 1.6% of all), similar ones and a draw of the others.
ATG4B inhibitor: ATG4B (human) cysteine protease inhibition; ATG4B cleavage of LC3-PLA2, NBD-HPC fluorescence, 1 h; inhibition, % at 8.33 µM; 340,000 tested, 0.51% active; in the data active means inhibition above about 40%
Target sequence (Q9Y4P1 whole entry, looked up): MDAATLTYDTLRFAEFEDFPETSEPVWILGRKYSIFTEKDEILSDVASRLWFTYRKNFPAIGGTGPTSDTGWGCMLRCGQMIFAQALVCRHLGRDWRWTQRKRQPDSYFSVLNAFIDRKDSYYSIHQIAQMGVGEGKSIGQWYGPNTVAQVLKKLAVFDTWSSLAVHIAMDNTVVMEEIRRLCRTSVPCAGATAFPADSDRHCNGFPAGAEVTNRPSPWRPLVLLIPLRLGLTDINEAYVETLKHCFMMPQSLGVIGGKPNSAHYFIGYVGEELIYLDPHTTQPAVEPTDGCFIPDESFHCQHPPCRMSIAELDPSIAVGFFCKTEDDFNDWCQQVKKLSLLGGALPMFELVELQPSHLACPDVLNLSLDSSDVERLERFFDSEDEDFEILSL
CR mimetic SO: caloric restriction mimetics inhibiting age-related superoxide in yeast. S. cerevisiae aged cells, superoxide DHE fluorescence; active compounds read low. superoxide response (% of plate mean), % at 10 µM. 330,000 tested, 0.18% active. AID 2690;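 active means superoxide response under a set limit, about three screen SD below normal, cut at about 65% in these data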;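 further: yeast aged for seven days with compound at 30 °C before DHE staining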
GRK2 aptamer HTS: blocks RNA aptamer binding to human GRK2 | 330,000 tested, 0.59% active | bead flow cytometry, FAM-aptamer displacement from GRK2 | P25098 | inhibition of aptamer binding, % at 10 µM;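 active means inhibition of aptamer binding above 40%, roughly 3 SD of noise, on plates passing a quality check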;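 further: median bead fluorescence of bound FAM aptamer so fluorescent compounds give negative values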
Efflux pump inh: inhibitors of Candida antifungal efflux pumps expressed in yeast | S. cerevisiae Candida pump triplex, Nile Red efflux | inhibition, % at 10 µM | 330,000 tested, 0.44% active;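 active means plate passing quality check with inhibition over a set limit, or well fluorescence over plate mean plus 4 SD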;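 further: Nile Red retained in pooled yeast measured as flow cytometry median fluorescence; higher means more Nile Red kept so more efflux inhibition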
ATG4B conf: ATG4B (human) inhibition, single-dose confirmed; AID 504757; shares compounds with ATG4B inhibitor; ATG4B protease fluorescent substrate cleavage assay; 320 tested, 92% active; inhibition, % at 8.33 µM; in the data active means inhibition above about 39%
PLA2 counter: PLA2 (human) inhibition in ATG4B counter-screen. shares compounds with ATG4B inhibitor. purified PLA2, NBD-C6-HPC fluorescence, 45 min. inhibition, % at 8.33 µM. 1,600 tested, 66% active. AID 588402; in the data active means inhibition above about 50%
Target sequence (P04054 whole entry, looked up): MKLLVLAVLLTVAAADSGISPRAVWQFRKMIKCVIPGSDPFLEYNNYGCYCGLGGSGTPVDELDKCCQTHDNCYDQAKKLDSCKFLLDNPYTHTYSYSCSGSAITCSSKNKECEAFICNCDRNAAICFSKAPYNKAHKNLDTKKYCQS
Large screens that a line does not name were inactive (follow-up assays come after a bar, where shown).

COC(=O)C(Cc1ccc(OC(=O)c2ccccc2C)cc1)N1Cc2ccccc2C1=O (configuration not stated)	ATG4B inhibitor 72 | PLA2 counter 76
N#CCC(=O)Nc1ccc(C(=O)NCCC(c2ccccc2)c2ccccc2)cc1	none
O=C1CCCC2=C1C1(CCCC1)N=C(Nc1nc3ccccc3s1)N2	ATG4B inhibitor 75 | PLA2 counter inactive
COc1ccc(-c2cc(=Nc3ccc(C(=O)O)cc3)c3cc(C)ccc3o2)cc1	ATG4B inhibitor 41 | PLA2 counter 54
O=[N+]([O-])c1ccc(O)c(C=Nc2ccc3nc(-c4ccccc4)[nH]c3c2)c1	ATG4B inhibitor 42 | PLA2 counter inactive
CCC(=O)N1N=C(c2cccs2)CC1c1ccc(OC)cc1 (configuration not stated)	none
O=C(O)CCCNC(=O)c1ccccn1	none
COc1ccc(CNc2ncnc3c2[nH]c2ccccc23)cc1	ATG4B inhibitor 47 | PLA2 counter 71
C=CCN1C(c2ccc(Br)cc2)=CS/C1=C(\C#N)c1nnc(N2CCOCC2)n1-c1ccccc1	ATG4B inhibitor 52 (no result: CR mimetic SO, GRK2 aptamer HTS, Efflux pump inh) | PLA2 counter 69
Cc1ccc(CNC(=O)Nc2ccccc2)cc1	none
Cc1ccc(NC(=O)CSc2nnc(CNC(=O)c3ccco3)o2)cc1Cl	none
CC(=O)N1CC2([N+](=O)[O-])CN(C(C)=O)CC([N+](=O)[O-])(C1)C2(C)C	none
O=C(CSc1nnc(CCc2ccccc2)n1-c1ccc(Cl)cc1)c1ccccc1	ATG4B inhibitor 58 | PLA2 counter 61
C#CCCc1cocc1/C=[N+](\[O-])c1ccc(C(=O)OCC)cc1	none
CCOc1ccc(NS(=O)(=O)c2ccc3[nH]c(=O)cc(C(=O)O)c3c2)cc1	none
CC(NC(=O)CCNS(=O)(=O)c1ccc2c(c1)oc(=O)n2C)c1ccccc1 (configuration not stated)	none
COc1ccc(CC(=O)NNS(=O)(=O)c2ccc(F)cc2)cc1	none
CCCCC1=CC2=CC(=O)C(C)(OC(=O)CCc3ccccc3)C(=O)C2=CO1 (configuration not stated)	ATG4B inhibitor 42 | PLA2 counter 69
CCCCCC(=O)Nc1ccccc1N1CCN(c2ccccc2)CC1	ATG4B inhibitor 41 | ATG4B conf 51 | PLA2 counter inactive
CCCc1nc(NCCCOCC)c2nnn(Cc3ccccc3)c2n1	none
C[C@@H](C(=O)N[C@@H](Cc1c[nH]c2ccccc12)C(=O)O)n1nnc2ccccc2c1=O	none
CC(C)(C)c1ccc2c(c1)C(=O)c1ccccc1C2=O	ATG4B inhibitor 45 | ATG4B conf 67 | PLA2 counter inactive
COc1ccc(C(=O)COC(=O)CCCC(=O)NC2CCCCC2)cc1	none
O=C(c1ccccc1)c1cnc(Nc2ccccc2Cl)s1	ATG4B inhibitor 44 | ATG4B conf 65 | PLA2 counter inactive
Brc1ccc2[nH]c3c(NCc4ccccn4)ncnc3c2c1	none
COc1ccc(-c2cc(C(F)(F)F)nc(SCc3cccc(C(=O)O)c3)n2)cc1	ATG4B inhibitor 44 | PLA2 counter 56
Cc1ccccc1OCC(=O)Nc1cc(S(=O)(=O)N2CCCCC2)ccc1N1CCN(C)CC1	ATG4B inhibitor 46 | PLA2 counter 50
CC(=O)c1cccc(N2C(=O)CC(N3CCN(S(=O)(=O)c4ccccc4F)CC3)C2=O)c1 (configuration not stated)	none
Cc1ccc(S(=O)(=O)CCC(O)c2ccc(Cl)cc2)cc1 (configuration not stated)	none
COc1ccc(C(C(=O)NC2CCCC2)N(C(=O)c2snc(-c3ccc(F)cc3)c2N)c2ccc(OC)cc2)cc1 (configuration not stated)	none
Cc1ccccc1-c1nnc(SCc2ccccc2F)o1	ATG4B inhibitor 54 | PLA2 counter 64
COC(=O)C(Cc1ccc(OC(=O)c2ccccc2Cl)cc1)N1Cc2ccccc2C1=O (configuration not stated)	ATG4B inhibitor 83 | PLA2 counter 86
C=CCN(C(=O)CCC(=O)Nc1cc(C)on1)C(C(=O)NC(C)(C)CC)c1cccc(OC)c1OC (configuration not stated)	none
COc1ccc(CSC(=N)N)cc1[N+](=O)[O-]	none
CC(C)(C)c1ccc(-c2nc(NCc3cccnc3)c3ccccc3n2)cc1	ATG4B inhibitor 68 | PLA2 counter 82
CN(C)S(=O)(=O)c1ccc(N2CCCC2)c(C(=O)NNC(=O)COc2cccc(F)c2)c1	none
CCOC(=O)CSc1nc2ccccc2c(=O)n1CC1CCCC1	ATG4B inhibitor 71 | PLA2 counter 71
Cc1ccc(N=Cc2cc(Cc3ccccc3Cl)cc([N+](=O)[O-])c2O)c(O)c1	ATG4B inhibitor 92 | PLA2 counter 79
O=C1Nc2ccc(F)cc2C12Nc1ccccc1-c1nnc(SCc3ccccc3Cl)nc1O2 (configuration not stated)	ATG4B inhibitor 43 | PLA2 counter 77
CC(OC(=O)CCN=C1NS(=O)(=O)c2ccccc21)C(=O)NCc1ccccc1 (configuration not stated)	none
CC(C)(C)c1cc(=O)[nH]c(SCc2ccccc2Cl)n1	ATG4B inhibitor 50 | PLA2 counter 52
Cc1cc(OCCCCn2ccnc2)cc(C)c1Cl	none
COc1ccc2c(c1OC)C(=O)N1c3ccccc3C(=O)N(c3ccccc3)C21 (configuration not stated)	ATG4B inhibitor 48 | PLA2 counter inactive
CCc1c(C)sc2nc(C(C)C)nc(SCC(=O)N3CCc4ccccc4C3)c12	ATG4B inhibitor 46 | PLA2 counter 50
O=C(COC(=O)COc1ccccc1[N+](=O)[O-])NC1CCCCC1	none
Cc1ccc(N2C(=O)CC(N3CCN/C3=C3\CC/C(=C\c4ccccc4)C3=O)C2=O)cc1 (configuration not stated)	none
Cc1c(C(=O)O)cccc1-c1ccc(/C=N/Nc2ccc(Br)cc2)o1	ATG4B inhibitor 48 | PLA2 counter inactive
O=C1Nc2cc(C(=O)N3CCc4ccccc4C3)ccc2S/C1=C\c1ccccc1	ATG4B inhibitor 73 | PLA2 counter 78
CCOc1cc(/C=C2\CCC/C(=C\c3cc(Cl)c(O)c(OCC)c3)C2=O)cc(Cl)c1O	ATG4B inhibitor 44 | PLA2 counter 51
CC(C)(C)c1cc(C(=O)NNc2cc(C(F)(F)F)ccc2Cl)n(Cc2ccccc2)n1	ATG4B inhibitor 43 | PLA2 counter 63
O=C(NCc1ccc(Cl)cc1)C1CCCN(C(=O)c2ccc(Cl)cc2)C1 (configuration not stated)	none
O=C(Nc1nc(-c2ccco2)c(-c2ccco2)s1)c1c(F)cccc1Cl	ATG4B inhibitor 64 | PLA2 counter 79
Cc1nc(NC(=O)c2ccccc2)sc1-c1csc(NCCc2ccccc2)n1	none
CC(C)c1ccc(NC2CCCN(C(=O)c3ccco3)C2)cc1 (configuration not stated)	ATG4B inhibitor 54 | PLA2 counter 53
Cc1nc(N2CCN(C(=O)c3ccco3)CC2)c2c3c(sc2n1)CCC3	ATG4B inhibitor 67 | PLA2 counter 71

Source: PubChem
